tim10-1 inh = growth inhibitors of tim10-1 mutant yeast, primary screen, luminescence, uHTS | actives 2.2% (n = 330,000) | S. cerevisiae tim10-1 ts strain growth, BacTiter-Glo, 24 h | inhibition, % at 20 µM;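 active = inhibition of at least 40%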;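 also: mutant grown at 25 °C; 0% = DMSO wells with yeast and 100% = wells holding no yeast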
TIM10 inh = growth inhibitors of isogenic TIM10 control yeast, primary screen, counter-screen for tim10-1 yeast inhibitor project, luminescence, uHTS. S. cerevisiae TIM10 strain growth, BacTiter-Glo luminescence, 24 h. inhibition, % at 10 µM. actives 1.4% (n = 330,000). AID 463195, 2010;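 active = inhibition of 40% or more at the single tested concentration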;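 also: wild-type TIM10 isogenic control strain grown at permissive 25 °C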
NALP1 inh = NALP1 inflammasome inhibitors in reconstituted yeast, colorimetric, S. cerevisiae, triplicate retest; S. cerevisiae NALP1/ASC/caspase-1 growth, X-gal OD620, 72 h; actives 0.61% (n = 280,000); AID 2071, 2009; inhibition, % at 10 µM; in the data active = inhibition mostly above about 24%, no sharp cut-off; inactive = mostly below about 32%
NALP3 yeast inh = NALP3 inflammasome inhibitors in reconstituted yeast, primary screen, luminescence, uHTS; Yeast reconstituted NLRP3/ASC/caspase-1, beta-gal luminescence, 24 h; actives 0.39% (n = 330,000); inhibition, % at 10 µM;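 active = inhibition of 50% or more; inactive = inhibition below 50%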;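 also: plate controls were induced DMSO wells for no effect and uninduced yeast grown without galactose for full effect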
tim23-1 inh = growth inhibitors of tim23-1 mutant yeast, primary screen, luminescence, uHTS | S. cerevisiae tim23-1 growth, BacTiter-Glo luminescence, 24 h | inhibition, % at 20 µM | actives 1.3% (n = 330,000) | AID 463212, 2010;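 active = growth inhibition of the mutant yeast at or above 50%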;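 also: temperature-sensitive mutant grown at 25 °C; plate controls were DMSO-treated mutant yeast for no effect and medium wells lacking yeast for full effect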
PfHsp90 yeast 2 = growth inhibition of PfHsp90-expressing yeast, primary screen, antimalarial PfHsp90 inhibitor project, S. cerevisiae, BacTiter-Glo luminescence, single point, set 2; BacTiter-Glo ATP, 48 h; yeast lacking PDR1 and PDR3 efflux regulators; inhibition, % at 9.4 µM; actives 0.32% (n = 310,000); AID 504621, 2011;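 active = every replicate shows inhibition above about 80%, whatever the replicate mean, limit read from the data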;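 also: 0% = DMSO neutral controls and 100% = 20 µM radicicol positive controls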
tim10-1 confirm = growth inhibitors of tim10-1 mutant yeast, confirmation, single concentration, luminescence, S. cerevisiae; S. cerevisiae tim10-1 ts strain growth, BacTiter-Glo, 24 h; inhibition, % at 20 µM; actives 56% (n = 7,400); shares compounds with tim10-1 inh;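 active = inhibition of yeast growth at or above a set limit in either of two repeat tests at 20 µM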;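 also: tim10-1 mutant grown at permissive 25 °C to find synthetic lethal compounds; 0% = DMSO yeast wells and 100% = medium wells without yeast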
* hit, by the source's call; · = not tested or not shown. The list is not random: actives were taken first. Their share in the collection is about 4.2%.

SMILES	tim10-1 inh	TIM10 inh	NALP1 inh	NALP3 yeast inh	tim23-1 inh	PfHsp90 yeast 2	tim10-1 confirm
COc1ccc(C=Nc2ccc3[nH]ncc3c2)c(O)c1	21	6	3	5	13	26	·
CCOC(=O)C1CCN(C(=O)CN2C(=O)COc3ccc(C(C)(C)C)cc32)CC1	44*	9	5	0	28	-3	7
CCOC(=O)c1sc2ncnc(NCc3ccco3)c2c1C	47*	26	-4	17	36	-2	35*
COc1ccc(NC(=S)NCCc2c[nH]c3ccccc23)c(OC)c1	34	-2	12	12	-9	-15	·
Cc1cccc(N2CCN(C(=O)c3ccc(CS(=O)Cc4ccc(Cl)cc4)o3)CC2)c1C (centres undefined)	54*	24	-16	11	38	-37	7
Cc1cn2c(nc1=O)OC1CC2OC1CO (centres undefined)	0	-7	·	1	6	-35	·
CCOC(=O)c1c(C)oc2c1c(C=NCCO)c(O)c1ccccc12	·	·	5	·	·	-16	·
COc1ccc(C(=O)CSc2ccc(-c3ccccc3)nn2)cc1	-15	7	38	31	21	-6	·
COc1ccc2oc3cc(C)[n+]([O-])c(-c4ccc(Br)cc4)c3c2c1	42*	8	28	8	33	9	24
Cc1ccc(-n2c(CNc3ccc(C)c(Cl)c3)n[nH]c2=S)cc1	41*	38	4	27	42	-6	9
C=CCSc1nc(C)cc(C(=O)OCC)c1C#N	-19	-29	20	-3	0	-14	·
CCCOC(=O)c1ccc(NS(=O)(=O)c2cccs2)cc1	54*	30	-8	17	38	-9	35*
CC(=O)Nc1ccc(-c2csc(Nc3ccccn3)n2)cc1	62*	-26	·	2	-6	-23	-39
Cc1ccccc1CN1CCC(N2CCC(C(=O)NCC3CCCO3)CC2)CC1 (centres undefined)	0	4	19	-3	5	-12	·
CCNC(=O)COC(=O)c1cc(-c2ccc(OC)cc2)nc2ccccc12	18	20	2	26	42	6	·
CCCCCc1nnc(NC(=O)C2COc3ccccc3O2)s1 (centres undefined)	46*	21	-2	40	50	0	40*
COC(=O)c1ccc2nc(NC(=O)C(C)(C)C)sc2c1	42*	35	18	21	46	38	35*
CCOC(=O)c1oc2nc(CC(C)C)c3c(c2c1N)CCC3	40*	38	-3	-7	46	24	18
COc1ccc(-c2cn3c(C)c(C(=O)N4CCc5ccccc5C4)sc3n2)cc1	43*	25	29	28	43	-61	37*
O=C(/C=C/c1cccc([N+](=O)[O-])c1)NCCSCc1ccc(Cl)cc1Cl	42*	30	36	15	37	-38	35*
CCOC(=O)C1CCCN(C2=NC(=O)/C(=C/c3ccc(OC)cc3)S2)C1 (centres undefined)	47*	20	20	10	33	-6	31*
Cc1ccc(C(=O)N2CCN(C)CC2)cc1[N+](=O)[O-]	1	-4	-2	24	-8	12	·
O=C(c1ccc(-c2nnc(-c3ccccc3)o2)cc1)N1CCCCCC1	45*	11	-12	16	6	8	33*
Nc1nc2c(s1)COc1ccccc1-2	-3	8	-3	8	1	-11	·
Cc1ccc(/C=C/c2ccc(=O)n(Cc3ccc(F)cc3)n2)cc1	7	-108	9	3	-20	-21	·
SMILES	tim10-1 inh	TIM10 inh	NALP1 inh	NALP3 yeast inh	tim23-1 inh	PfHsp90 yeast 2	tim10-1 confirm
CC(=O)Nc1nc(-c2ccccc2)nc(-c2ccccc2OC(C)=O)n1	48*	29	-4	12	39	-20	16
COc1cccc(C(=O)NCCNC(=O)c2ccc(C)nc2)c1	-5	3	-103	10	-7	19	·
CCCN(Cc1ccccc1)C(=S)Nc1cccc(C(F)(F)F)c1	47*	25	·	10	5	0	31*
COc1ccc(C2C(=O)N(CCc3ccccc3)CC(=O)N2C2CCCC2)cc1 (centres undefined)	44*	16	2	7	33	8	29*
CC/C(=N\Nc1ccccc1[N+](=O)[O-])c1ccc(O)cc1	57*	40	-1	41	38	-43	39*
Clc1ccc(Cn2ncc3c(NCc4ccco4)ncnc32)c(Cl)c1	42*	12	18	28	45	·	25
CCc1ccc(NC(=S)N(Cc2ccc(Cl)cc2)Cc2ccc(C(=O)O)cc2)cc1	8	6	1	15	37	-12	·
O=C(/C=C/c1cccc(Cl)c1)OCc1cn2cc(Cl)ccc2n1	43*	20	11	6	28	-11	29
CCc1ccc([C@@H]2C[C@H]3CN(Cc4ccccc4OC)C(=O)[C@]34CCCN24)cc1	12	9	-2	4	12	7	·
[O-][n+]1cccc2c(Br)cc(Br)c(O)c21	49*	40	-12	28	40	107*	23
COc1ccc(/C(N)=N/OC(=O)Cc2ccccc2OC)cc1	49*	23	11	16	20	-33	32*
c1csc(CSc2nc3ccccc3s2)c1	6	8	-11	17	17	5	·
CC1=Nc2cccc([N+](=O)[O-])c2NC(=O)C1	·	·	-8	·	·	-17	·
COC(=O)NNC(=O)COc1ccc2ccccc2c1Br	45*	22	29	10	30	-23	25
Cc1occc1C(=O)Nc1ccc(S(=O)(=O)N2CCCC2)cc1	42*	22	22	1	20	·	27
N#Cc1cc(Oc2cccc3cccnc23)c(-n2nnc3ccccc32)cc1C#N	48*	32	2	14	34	-25	33*
CCNC(=S)NNC(=O)c1cc(-c2cccc(OCC)c2)nc2ccccc12	37	15	-4	7	22	-32	·

Source: PubChem (several laboratories)
